Data as given in the supplement of paper PMC10849652.
Targets with a hit are over-represented here; the source holds about 7,900 in all. About 0.6% of all pairs of compound and target were hits. A number with no mark means an inactive call.

Experiments:
Assay in all cases: log2 fold change, soluble protein after heating vs DMSO (PISA); higher = thermal stabilisation; K562 cells, 10 uM, 30 min; active = over 0.2 and 3.5 SD of the protein, either way, in both replicates (recomputed)
[1] = compound: CN1CCN(CCOc2cc(OC3CCOCC3)c3c(Nc4c(Cl)ccc5c4OCO5)ncnc3c2)CC1 [saracatinib]
Procedure, shortened: (§1)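 K562 cells at 2×10^6 cells/mL were treated for 30 min with 10 μM compound, and aliquots were heated for 3 min over 48°C-58°C before pooling. Extraction used PBS with 0.5% NP-40 at 4°C, and soluble protein was the supernatant after 21,000xg for 90 min, measured by TMTpro 16plex LC-MS/MS with channel sums equalised. Thermal stability values, relative to control samples and from duplicates, are log2 fold changes.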

[2] = compound: CN1CCN(c2nc(C3=C(c4c[nH]c5ccccc45)C(=O)NC3=O)c3ccccc3n2)CC1 [sotrastaurin]
Procedure, shortened: as §1

[3] = compound: CN1CC[C@H](c2c(O)cc(O)c3c(=O)cc(-c4ccccc4Cl)oc23)[C@H](O)C1 [alvocidib]
Procedure, shortened: as §1

[4] = compound: CN1CCc2c(c3ccccc3n2Cc2ccc(C(=O)NO)cc2)C1 [Tubastatin A]
Procedure, shortened: as §1

[5] = compound: CNC(=O)C1=CC=CC=C1NC2=NC(=NC=C2Cl)NC3=C(C=C(C=C3)N4CCOCC4)OC
Procedure, shortened: as §1

[6] = compound: CNC(=O)c1ccc(Nc2ncc(C(F)(F)F)c(NCc3nccnc3N(C)S(C)(=O)=O)n2)cc1 [defactinib]
Procedure, shortened: as §1

[7] = compound: CNCc1ccc(-c2[nH]c3cc(F)cc4c3c2CCNC4=O)cc1 [rucaparib]
Procedure, shortened: as §1

[8] = compound: CNc1nc(-c2ccc3c(N)n[nH]c3c2)cc(N2C[C@@H](C(=O)NC3CCCCC3)CC[C@H]2C)n1
Procedure, shortened: as §1

[9] = compound: COC(=O)N[C@@H](C)CNc1nccc(-c2cn(C(C)C)nc2-c2cc(Cl)cc(NS(C)(=O)=O)c2F)n1 [encorafenib]
Procedure, shortened: as §1

[10] = compound: COC(=O)[C@H](CCSC)NC(=O)C1=C(C=C(C=C1)NC[C@H](CS)N)C2=CC=CC=C2
Procedure, shortened: as §1

UniProt Q8WUK0, sequence (Q8WUK0 whole entry, looked up): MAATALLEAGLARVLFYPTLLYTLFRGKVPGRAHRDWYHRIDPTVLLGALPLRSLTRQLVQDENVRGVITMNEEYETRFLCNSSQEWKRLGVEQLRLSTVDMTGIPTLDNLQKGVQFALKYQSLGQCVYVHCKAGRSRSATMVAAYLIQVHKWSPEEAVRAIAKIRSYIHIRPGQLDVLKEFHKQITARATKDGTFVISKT
UniProt O95613, sequence (O95613 whole entry, looked up): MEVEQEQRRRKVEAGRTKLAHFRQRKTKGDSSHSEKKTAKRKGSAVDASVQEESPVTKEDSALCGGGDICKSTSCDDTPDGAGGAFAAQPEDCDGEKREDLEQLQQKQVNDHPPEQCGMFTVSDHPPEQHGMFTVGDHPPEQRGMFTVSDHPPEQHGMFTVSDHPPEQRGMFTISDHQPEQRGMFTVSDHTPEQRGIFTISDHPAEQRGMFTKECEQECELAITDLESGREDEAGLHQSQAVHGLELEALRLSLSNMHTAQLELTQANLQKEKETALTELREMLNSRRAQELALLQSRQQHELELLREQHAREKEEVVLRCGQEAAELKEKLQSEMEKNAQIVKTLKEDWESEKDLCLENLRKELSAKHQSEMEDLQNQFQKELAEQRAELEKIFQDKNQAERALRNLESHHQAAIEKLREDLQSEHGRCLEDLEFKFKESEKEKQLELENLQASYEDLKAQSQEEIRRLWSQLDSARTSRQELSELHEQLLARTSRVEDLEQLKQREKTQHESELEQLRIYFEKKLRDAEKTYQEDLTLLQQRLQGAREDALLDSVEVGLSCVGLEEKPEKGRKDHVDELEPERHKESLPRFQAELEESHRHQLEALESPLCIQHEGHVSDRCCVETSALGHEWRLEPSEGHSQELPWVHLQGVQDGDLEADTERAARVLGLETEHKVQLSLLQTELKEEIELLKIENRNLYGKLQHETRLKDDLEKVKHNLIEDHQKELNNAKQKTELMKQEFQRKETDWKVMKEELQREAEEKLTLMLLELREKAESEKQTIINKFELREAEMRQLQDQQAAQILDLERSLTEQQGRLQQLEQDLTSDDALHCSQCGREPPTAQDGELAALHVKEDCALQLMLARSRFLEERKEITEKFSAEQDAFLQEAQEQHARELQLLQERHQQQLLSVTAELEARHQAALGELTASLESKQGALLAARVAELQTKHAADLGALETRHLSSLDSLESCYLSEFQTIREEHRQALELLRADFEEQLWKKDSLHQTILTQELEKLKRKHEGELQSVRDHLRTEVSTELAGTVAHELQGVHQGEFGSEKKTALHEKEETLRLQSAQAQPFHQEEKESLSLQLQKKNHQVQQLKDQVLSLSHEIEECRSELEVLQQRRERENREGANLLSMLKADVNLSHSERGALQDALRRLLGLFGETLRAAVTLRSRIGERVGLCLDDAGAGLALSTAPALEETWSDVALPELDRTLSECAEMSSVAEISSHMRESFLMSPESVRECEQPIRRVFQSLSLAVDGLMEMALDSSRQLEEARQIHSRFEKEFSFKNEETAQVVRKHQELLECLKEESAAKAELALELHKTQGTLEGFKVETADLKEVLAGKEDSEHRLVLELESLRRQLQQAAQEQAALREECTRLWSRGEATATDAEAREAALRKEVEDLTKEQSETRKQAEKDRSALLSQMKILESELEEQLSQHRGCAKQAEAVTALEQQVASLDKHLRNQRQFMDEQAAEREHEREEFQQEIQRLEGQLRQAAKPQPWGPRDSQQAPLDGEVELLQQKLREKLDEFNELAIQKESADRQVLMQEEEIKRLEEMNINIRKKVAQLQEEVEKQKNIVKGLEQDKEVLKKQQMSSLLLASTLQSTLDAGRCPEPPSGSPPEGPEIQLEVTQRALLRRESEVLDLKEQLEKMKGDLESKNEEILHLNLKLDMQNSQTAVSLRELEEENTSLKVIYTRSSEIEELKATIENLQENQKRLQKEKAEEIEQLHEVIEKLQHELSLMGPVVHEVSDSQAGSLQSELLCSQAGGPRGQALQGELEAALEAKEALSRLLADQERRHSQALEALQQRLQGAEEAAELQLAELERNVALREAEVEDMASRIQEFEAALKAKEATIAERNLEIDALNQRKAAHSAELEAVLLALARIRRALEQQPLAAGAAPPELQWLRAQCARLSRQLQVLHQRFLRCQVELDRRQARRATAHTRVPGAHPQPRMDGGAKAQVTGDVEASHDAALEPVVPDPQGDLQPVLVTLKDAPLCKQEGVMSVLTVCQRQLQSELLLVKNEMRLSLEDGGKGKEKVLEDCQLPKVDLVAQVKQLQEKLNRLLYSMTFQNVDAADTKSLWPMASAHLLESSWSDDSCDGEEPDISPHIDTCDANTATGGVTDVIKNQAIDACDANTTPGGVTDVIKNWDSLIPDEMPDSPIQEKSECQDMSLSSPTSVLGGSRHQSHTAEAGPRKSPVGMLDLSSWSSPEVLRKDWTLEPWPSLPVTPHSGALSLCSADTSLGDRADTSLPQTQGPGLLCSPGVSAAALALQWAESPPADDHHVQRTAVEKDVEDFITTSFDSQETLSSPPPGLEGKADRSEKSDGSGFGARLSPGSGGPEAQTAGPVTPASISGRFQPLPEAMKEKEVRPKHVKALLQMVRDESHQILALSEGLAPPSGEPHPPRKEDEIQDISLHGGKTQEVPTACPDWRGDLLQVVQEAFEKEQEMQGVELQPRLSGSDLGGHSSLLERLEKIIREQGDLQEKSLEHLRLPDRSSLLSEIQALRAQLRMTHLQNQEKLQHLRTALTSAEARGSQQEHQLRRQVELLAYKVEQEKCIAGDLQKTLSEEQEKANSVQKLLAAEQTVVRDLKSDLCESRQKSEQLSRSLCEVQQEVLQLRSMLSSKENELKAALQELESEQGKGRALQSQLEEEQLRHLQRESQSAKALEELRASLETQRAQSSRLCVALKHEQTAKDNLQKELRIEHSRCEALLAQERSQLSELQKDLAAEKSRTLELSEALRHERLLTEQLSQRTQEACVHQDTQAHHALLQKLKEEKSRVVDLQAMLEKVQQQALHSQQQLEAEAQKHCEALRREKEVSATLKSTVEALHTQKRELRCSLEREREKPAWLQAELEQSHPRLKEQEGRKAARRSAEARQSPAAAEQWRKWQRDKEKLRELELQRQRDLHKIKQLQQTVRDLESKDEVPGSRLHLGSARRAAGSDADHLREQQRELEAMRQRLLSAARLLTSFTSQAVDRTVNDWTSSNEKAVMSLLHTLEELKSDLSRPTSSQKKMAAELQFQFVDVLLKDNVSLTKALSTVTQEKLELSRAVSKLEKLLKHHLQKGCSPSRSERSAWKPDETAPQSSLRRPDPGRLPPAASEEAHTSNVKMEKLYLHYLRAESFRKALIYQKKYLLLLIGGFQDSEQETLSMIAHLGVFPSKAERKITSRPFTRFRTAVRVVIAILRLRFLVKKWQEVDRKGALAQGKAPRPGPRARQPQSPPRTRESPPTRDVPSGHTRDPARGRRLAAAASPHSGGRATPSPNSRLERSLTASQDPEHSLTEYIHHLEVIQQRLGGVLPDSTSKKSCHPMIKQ
UniProt P29590, sequence (P29590 whole entry, looked up): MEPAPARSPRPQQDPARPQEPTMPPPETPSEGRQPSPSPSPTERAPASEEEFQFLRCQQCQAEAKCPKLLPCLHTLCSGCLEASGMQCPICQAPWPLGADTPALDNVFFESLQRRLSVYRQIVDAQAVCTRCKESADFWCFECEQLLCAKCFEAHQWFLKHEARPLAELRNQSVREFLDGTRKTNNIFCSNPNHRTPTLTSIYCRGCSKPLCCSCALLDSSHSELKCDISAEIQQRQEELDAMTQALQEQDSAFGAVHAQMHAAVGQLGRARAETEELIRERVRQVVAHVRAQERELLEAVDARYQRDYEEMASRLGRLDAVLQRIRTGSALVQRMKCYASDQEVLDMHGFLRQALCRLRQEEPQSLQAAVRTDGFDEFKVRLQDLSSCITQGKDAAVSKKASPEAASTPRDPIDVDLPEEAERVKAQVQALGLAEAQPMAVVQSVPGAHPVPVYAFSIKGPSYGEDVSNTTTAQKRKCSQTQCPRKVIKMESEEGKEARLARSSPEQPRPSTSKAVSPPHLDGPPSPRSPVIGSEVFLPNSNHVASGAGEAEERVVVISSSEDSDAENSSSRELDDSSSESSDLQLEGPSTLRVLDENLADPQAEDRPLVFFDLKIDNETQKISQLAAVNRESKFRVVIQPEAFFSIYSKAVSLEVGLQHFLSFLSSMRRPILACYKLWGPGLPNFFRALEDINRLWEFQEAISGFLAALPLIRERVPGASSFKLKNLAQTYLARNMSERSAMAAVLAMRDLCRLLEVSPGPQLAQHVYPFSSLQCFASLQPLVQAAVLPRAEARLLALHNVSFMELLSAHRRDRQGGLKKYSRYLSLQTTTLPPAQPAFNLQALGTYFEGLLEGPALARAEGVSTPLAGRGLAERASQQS
UniProt O43741, sequence (O43741 whole entry, looked up): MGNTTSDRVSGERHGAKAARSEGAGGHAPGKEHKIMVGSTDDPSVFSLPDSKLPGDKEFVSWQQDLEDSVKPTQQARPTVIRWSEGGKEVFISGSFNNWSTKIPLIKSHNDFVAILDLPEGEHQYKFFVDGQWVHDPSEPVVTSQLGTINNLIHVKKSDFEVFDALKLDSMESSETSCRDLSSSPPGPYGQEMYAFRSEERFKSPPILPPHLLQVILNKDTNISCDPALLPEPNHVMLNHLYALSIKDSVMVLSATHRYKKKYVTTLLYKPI
UniProt P62195, sequence (P62195 whole entry, looked up): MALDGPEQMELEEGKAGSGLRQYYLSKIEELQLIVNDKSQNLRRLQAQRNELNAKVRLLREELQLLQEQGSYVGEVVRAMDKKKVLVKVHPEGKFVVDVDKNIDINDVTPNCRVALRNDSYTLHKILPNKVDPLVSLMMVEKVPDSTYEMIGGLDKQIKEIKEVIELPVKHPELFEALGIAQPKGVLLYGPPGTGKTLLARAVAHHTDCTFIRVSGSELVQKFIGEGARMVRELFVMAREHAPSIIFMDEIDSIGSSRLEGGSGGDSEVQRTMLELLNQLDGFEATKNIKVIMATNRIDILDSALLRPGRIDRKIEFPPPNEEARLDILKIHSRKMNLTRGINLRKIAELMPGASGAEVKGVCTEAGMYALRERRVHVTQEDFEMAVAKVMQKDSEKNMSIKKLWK

| Target | log2 fold change [1] | log2 fold change [2] | log2 fold change [3] | log2 fold change [4] | log2 fold change [5] | log2 fold change [6] | log2 fold change [7] | log2 fold change [8] | log2 fold change [9] | log2 fold change [10] |
| --- | --- | --- | --- | --- | --- | --- | --- | --- | --- | --- |
| PPID (UniProt Q08752) | -0.137 | -0.178 | -0.069 | 0.051 | 0.044 | -0.101 | 0.135 | 0.042 | 0.142 | -0.052 |
| PRKAB1 (UniProt Q9Y478) | 0.077 | 0 | -0.041 | 0.087 | -0.117 | -0.037 | 0.011 | -0.02 | 0.028 | -0.021 |
| PTRH2 (UniProt Q9Y3E5) | -0.008 | 0.027 | -0.09 | -0.052 | 0.148 | -0.009 | -0.002 | -0.051 | 0.017 | 0 |
| PCGF2 (UniProt P35227) | -0.029 | 0.04 | -0.074 | 0.039 | -0.057 | -0.129 | 0.024 | 0.122 | 0.071 | 0.027 |
| PTGFRN (UniProt Q9P2B2) | 0.029 | 0.082 | -0.029 | 0 | -0.092 | -0.049 | -0.024 | 0.056 | -0.004 | 0.053 |
| PSMB4 (UniProt P28070) | -0.012 | 0.026 | 0.078 | -0.002 | -0.031 | 0.038 | 0.019 | -0.032 | 0.011 | 0.006 |
| PIR (UniProt O00625) | 0.025 | -0.01 | -0.068 | -0.284 (active) | -0.002 | -0.09 | 0.045 | 0 | -0.045 | 0.012 |
| PLBD1 (UniProt Q6P4A8) | 0.024 | 0.071 | -0.017 | -0.013 | 0.054 | 0.023 | 0.034 | 0.001 | 0.001 | 0 |
| PXK (UniProt Q7Z7A4) | -0.023 | 0.004 | -0.055 | -0.033 | 0.03 | -0.025 | -0.027 | -0.007 | 0.08 | -0.048 |
| PTPN23 (UniProt Q9H3S7) | -0.007 | -0.13 | -0.061 | 0.112 | 0.055 | -0.169 | 0.074 | -0.055 | 0.043 | -0.023 |
| PTDSS1 (UniProt P48651) | -0.011 | 0.006 | 0.129 | 0.048 | -0.065 | 0.13 | 0.292 | 0.07 | 0.224 | 0.01 |
| POLA1 (UniProt P09884) | 0.006 | -0.096 | -0.163 | 0.025 | 0.079 | -0.156 | -0.126 | -0.016 | -0.005 | -0.035 |
| PIK3R1 (UniProt P27986) | 0.014 | 0.001 | -0.079 | -0.017 | -0.014 | -0.06 | 0.052 | 0.022 | 0.08 | -0.024 |
| PFAS (UniProt O15067) | -0.043 | 0 | -0.066 | 0.046 | -0.324 (active) | -0.029 | 0 | 0.251 | 0.011 | -0.075 |
| PCNT (UniProt O95613) | -0.06 | 0.115 | 0.067 | -0.069 | -0.098 | 0.154 | -0.116 | 0.019 | 0.037 | 0.091 |
| QKI (UniProt Q96PU8) | -0.004 | -0.001 | -0.106 | 0.062 | -0.044 | -0.23 (active) | -0.006 | -0.036 | -0.036 | 0.004 |

| Target | log2 fold change [1] | log2 fold change [2] | log2 fold change [3] | log2 fold change [4] | log2 fold change [5] | log2 fold change [6] | log2 fold change [7] | log2 fold change [8] | log2 fold change [9] | log2 fold change [10] |
| --- | --- | --- | --- | --- | --- | --- | --- | --- | --- | --- |
| PML (UniProt P29590) | -0.001 | -0.038 | -0.005 | -0.051 | 0.024 | -0.053 | -0.008 | -0.031 | 0.005 | 0 |
| PSMC1 (UniProt P62191) | -0.062 | -0.022 | 0.057 | -0.009 | -0.019 | 0.083 | 0.043 | 0.024 | 0.022 | -0.001 |
| PARL (UniProt Q9H300) | 0.056 | 0.019 | 0.026 | -0.053 | 0.025 | -0.011 | -0.005 | -0.052 | 0.029 | 0.015 |
| PPIL1 (UniProt Q9Y3C6) | -0.007 | -0.088 | 0.096 | -0.016 | 0.042 | 0.09 | 0.056 | -0.062 | 0.052 | -0.042 |
| PSMC5 (UniProt P62195) | -0.041 | -0.004 | 0.065 | -0.013 | -0.028 | 0.066 | 0.025 | 0.065 | 0.02 | 0.009 |
| PTPMT1 (UniProt Q8WUK0) | -0.037 | -0.059 | -0.008 | -0.063 | 0.027 | -0.07 | -0.118 | -0.019 | 0.044 | 0.045 |
| PPP4R3B (UniProt Q5MIZ7) | -0.008 | -0.05 | -0.11 | 0.022 | 0.057 | -0.023 | -0.065 | -0.033 | 0.014 | 0.003 |
| PSMD5 (UniProt Q16401) | 0.019 | -0.014 | -0.047 | -0.037 | 0.016 | -0.049 | -0.045 | -0.028 | 0.008 | 0.031 |
| PIKFYVE (UniProt Q9Y2I7) | -0.001 | -0.081 | -0.175 | -0.032 | 0.009 | -0.033 | 0.068 | -0.106 | 0.099 | -0.025 |
| POLR1A (UniProt O95602) | -0.027 | -0.151 | -0.06 | 0.148 | -0.138 | -0.011 | 0.064 | -0.089 | -0.015 | 0.115 |
| PGGT1B (UniProt P53609) | 0 | 0.121 | -0.014 | -0.047 | -0.025 | 0.001 | -0.032 | -0.017 | 0.013 | 0.227 (active) |
| PRKAB2 (UniProt O43741) | -0.064 | -0.077 | -0.094 | 0.039 | -0.159 | -0.084 | -0.371 | -0.022 | 0.118 | -0.036 |
| PKM (UniProt P14618) | 0.012 | 0.024 | 0 | -0.004 | -0.028 | -0.01 | -0.052 | -0.007 | -0.01 | 0.011 |
| PCBP2 (UniProt F8VRH0) | 0.255 | -0.319 | 0.106 | 0.155 | 0.105 | 0.009 | 0.066 | -0.014 | 0.014 | 0.066 |
| PIP4P2 (UniProt Q8N4L2) | 0.056 | -0.003 | -0.048 | 0.072 | -0.007 | 0.004 | -0.003 | -0.106 | -0.04 | 0.093 |
